# Screen size: about 63,000 compounds; about 1,100 (1.7%) were called active. The list comes from a sample in which actives are over-represented; it also holds similar structures and randomly drawn compounds. Entries with a potency or affinity are not part of this list. Values without a mark were called inactive. No stated cut-off is given here; in the data, active means cytotoxicity above about 50%; inactive means the rest.
# Test: HPDE-C7 pancreatic duct cell viability loss – fluorescence, HTS (AID 430);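 further: cells exposed to compound for 48 hours before viability readout; 0% = vehicle and 100% = reference cytotoxic drug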
# Settings: HPDE-C7 pancreatic duct cells viability, at 10 µM, active compounds read high
row,Compound,cytotoxicity
1,CC(=O)CCc1c(C)[nH]c2ccccc2c1=O,-19.6%
2,CCOC(=O)c1c(CNCCN(CC)CC)n(C)c2cc(Br)c(OC)cc12,57.3% (active)
3,O=C(NCCCN1CCOCC1)c1cc2ccccc2oc1=O,3.1%
4,CCOC(=O)C1=C(C)NC(SCC(=O)Nc2cc(C)on2)=C(C#N)C1c1cccs1 (stereo not given),10.6%
5,COc1ccc(CN(CCCN2CCOCC2)S(=O)(=O)N(C)C)cc1OC,-7.2%
6,CNC(=O)NC(=O)CSc1cccc(C(F)(F)F)c1,-6.3%
7,Cc1cccc(-n2nnc(C(=O)Nc3ccc(F)cc3)c2N)c1,15.2%
8,Cc1ccc(/C(O)=C2\C(=O)C(=O)N(c3cc(C)on3)C2c2cccc(Br)c2)cc1 (stereo not given),49.9%
9,COc1ccccc1N1CCN(c2nc(-c3ccccc3)cc(C(F)(F)F)n2)CC1,10.1%
10,COc1ccc(CNC(=O)c2cnc3scc(C)n3c2=O)cc1,-6.4%
11,Nc1nc(Cl)nc2c1ncn2[C@@H]1O[C@H](CO)[C@@H](O)[C@H]1O,8.6%
12,CC1CCN(C(=O)CSc2nnc(-c3cc4ccccc4cc3O)n2Cc2ccco2)CC1,22.2%
13,Cc1nc(N)sc1-c1csc(Nc2ccccc2)n1,36.2%
14,CCCCN(Cc1ccccc1)c1ncnc2nc[nH]c12,-1%
15,CCN(CC)c1ccc(NC(=O)CN2CCN(CC(=O)Nc3ccc(F)cc3)CC2)cc1,4.2%
16,N#CC1=C2SCN(Cc3ccccc3)CN2C(=O)CC1c1cccs1 (stereo not given),-17.2%
17,COc1cc2nc(NC(=O)c3ccccc3)[nH]c(=O)c2cc1OC,13.3%
18,OC1(c2cccc(C(F)(F)F)c2)CCN(c2ncnc3c2[nH]c2ccccc23)CC1,123% (active)
19,Cc1cccc(NC(=O)C2CCCN(S(=O)(=O)c3cccc4cccnc34)C2)c1 (stereo not given),-12.3%
20,CCn1c(SCC(=O)N2CCN(c3ccc(Cl)cc3)CC2)nc2ccccc2c1=O,2.2%

row,Compound,cytotoxicity
1,CC1(C)OC(=O)C(=CNc2cccc(C(=O)O)c2)C(=O)O1,-20.6%
2,Cc1ccc(CCNC(=O)C2CCCN(c3nc4ccccc4o3)C2)cc1 (stereo not given),-18%
3,O=C(Nc1ccccc1-c1nc2ccccc2o1)c1ccc2c(c1)OCCO2,77.2% (active)
4,Cc1cc(C)n(CC(=O)n2c3c(c4ccccc42)CCCC3)n1,-18.6%
5,CCC(=O)Nc1c(C#N)c2nc3ccccc3nc2n1C1CCCCC1,2%
6,Cc1cc2n(n1)C(c1ccccc1Cl)Nc1ccccc1-2 (stereo not given),9.5%
7,CC(=O)N1c2c(cc(Br)cc2S(=O)(=O)NCC2COc3ccccc3O2)CC1C (stereo not given),13.1%
8,COc1ccccc1N1CCN(C(=O)c2cc3c(=O)n(C)c4ccccc4c3n2C)CC1,29%
9,COc1ccc2nc(NC(=O)c3ccc4ncsc4c3)sc2c1,0.5%
10,O=C(CCc1ccccc1)Nc1nnc(-c2cccs2)o1,-3%
11,CC(C)C[C@H](N)c1nnc(S(=O)(=O)Cc2cccc(F)c2)o1,19%
12,COCCNC(=O)c1c(N)n(CCCn2ccnc2)c2nc3ccccc3nc12,7%
13,CCN(CC)C(=O)CSC1=Nc2ccccc2C2=NC(Cc3c[nH]c4ccccc34)C(=O)N12 (stereo not given),-6.1%
14,CN1CCN(CCC(=O)N2c3ccccc3Sc3ccc(Cl)cc32)CC1,17.5%
15,Cc1cccc(N(Cc2nnc3n2CCCCC3)C(=O)Nc2ccccc2)c1,-21.7%
16,CCOC(=O)C(C)Oc1cccc2c(=O)n(CC(=O)Nc3ccc4c(c3)OCCO4)ccc12 (stereo not given),9.2%
17,COC(=O)Cc1cc(=O)n(-c2ccccc2)[nH]1,-18.7%
18,O=C(Nc1ccc(S(=O)(=O)NCCc2ccccc2)cc1)c1ccc(Br)o1,12%
19,O=C1CC(c2ccco2)CC(O)=C1C=NCCN1CCNCC1 (stereo not given),-17.7%
20,CCCNC(=O)c1ccccc1NS(=O)(=O)c1ccc2c(c1)OCCO2,14.8%

row,Compound,cytotoxicity
1,COc1ccccc1N1C(=O)C2C3C=CC(C3)C2C1=O (stereo not given),-6%
2,O=c1c2c3nc4ccccc4nc3n(-c3ccc4c(c3)OCCO4)c2ncn1CC1CCCO1 (stereo not given),0.3%
3,COc1ccc(-n2c(Cc3cccn3C)nnc2SCC(=O)NCc2ccco2)cc1,-5%
4,Cc1ccc(NC(=O)CS(=O)CC(=O)Nc2cccc(C)c2C)cc1F (stereo not given),-15.9%
5,O=C(OCc1cc(-c2ccccc2)no1)c1ccc2ccccc2n1,-17.4%
6,Cc1nc(NC(=O)c2ccccc2)sc1-c1csc(NCc2ccco2)n1,63.4% (active)
7,CCn1c2ccccc2c2cc(Nc3cc(C)nc4ncnn34)ccc21,64.5% (active)
8,Cc1cc(Cl)ccc1OCC(=O)N1CC(C)CC(C)C1 (stereo not given),-10.4%
9,Cc1ccc(-c2cc(-c3ccc(F)cc3)nc(N)c2C#N)o1,20.1%
10,COc1ccc(-c2[nH]c(-c3cccc(OC)c3)nc2SCC(=O)NCc2ccco2)cc1,51.3% (active)
11,CCOC(=O)c1sc(Nc2nc3c(OC)cccc3s2)nc1C,63.9% (active)
12,COc1ccc(-c2oc3ncnc(NCCCN4CCOCC4)c3c2-c2ccc(OC)cc2)cc1,67.3% (active)
13,Cc1c(NC(=O)c2ccc(Br)o2)c(=O)n(-c2ccccc2)n1C,-3.4%
14,CCOc1ccc(S(=O)(=O)Nc2cccnc2)cc1,-3.5%
15,CCc1cc2c3c(c(=O)oc2cc1OC)CCCC3,0%
16,O=C(CSc1nc2ccccc2c(=O)n1Cc1ccco1)NCc1ccccc1,58.8% (active)
17,CCN(CC)c1ccc2cc(-c3nc4ccccc4n3C)c(=O)oc2c1,67% (active)
18,Cc1cccc(N2CCN(CCNC(=O)c3cc4c(s3)CS(=O)(=O)C4)CC2)c1C,-3.7%
19,COc1cc2c(C#N)c(N3CCOCC3)nc(N)c2c(N)n1,37.5%
20,N#CCCn1cc(C(CC(=O)c2ccc(Br)cc2)C(=O)O)c2ccccc21 (stereo not given),-21.4%

# Reference: PubChem BioAssay AID430 (Sanford-Burnham Center for Chemical Genomics, 2006)
